Our source for the inhibition values is ChEMBL document CHEMBL1961873, “Compounds: GSK PKIS; Assays: Nanosyn kinase panel” (2012).

Test [1] addresses Serine/threonine-protein kinase 26 (Homo sapiens) (UniProt Q9P289). The following applies: at 1 µM.
The target of test [2] is Serine/threonine-protein kinase PAK 1 (Homo sapiens) (UniProt Q13153). To be noted: at 0.1 µM.
Test [3] shares this target. To be noted: at 1 µM.
In test [4] the target is Serine/threonine-protein kinase PAK 2 (Homo sapiens) (UniProt Q13177). The following applies: at 0.1 µM.
Test [5] shares this target. The following applies: at 1 µM.
In test [6] the target is Serine/threonine-protein kinase PAK 3 (Homo sapiens) (UniProt O75914). The following applies: at 0.1 µM.
For test [7] the target is unchanged. To be noted: at 1 µM.
Test [8] deals with Serine/threonine-protein kinase PAK 5 (Homo sapiens) (UniProt Q9P286). The following applies: at 0.1 µM.
The target is the same in test [9]. To be noted: at 1 µM.
Test [10] deals with Serine/threonine-protein kinase PAK 6 (Homo sapiens) (UniProt Q9NQU5). The following applies: at 0.1 µM.
The target is the same in test [11]. The following applies: at 1 µM.
Test [12] concerns Tyrosine-protein kinase ABL1 (Homo sapiens), P00519 [E255K]. The following applies: at 0.1 µM.
Test [13] has the same test system. The following applies: at 1 µM.
Test [14] has as its system Tyrosine-protein kinase ABL1 (Homo sapiens), P00519 [H396P]. To be noted: at 0.1 µM.
Test [15] has the same test system. To be noted: at 1 µM.
Test [16] deals with Tyrosine-protein kinase ABL1 (Homo sapiens), P00519 [M351T]. To be noted: at 0.1 µM.
Test [17] shares this test system. The following applies: at 1 µM.
Test [18] has as its system Tyrosine-protein kinase ABL1 (Homo sapiens), P00519 [Q252H]. The following applies: at 0.1 µM.
For test [19] the test system is unchanged. The following applies: at 1 µM.
Test [20] has as its system Tyrosine-protein kinase ABL1 (Homo sapiens), P00519 [T315I]. The following applies: at 0.1 µM.

Where “and” joins values, the source holds several entries; their conditions need not be identical. Equal values may be shown once.

Serine/threonine-protein kinase 26 (Homo sapiens), sequence (Q9P289 2-416 limits assumed): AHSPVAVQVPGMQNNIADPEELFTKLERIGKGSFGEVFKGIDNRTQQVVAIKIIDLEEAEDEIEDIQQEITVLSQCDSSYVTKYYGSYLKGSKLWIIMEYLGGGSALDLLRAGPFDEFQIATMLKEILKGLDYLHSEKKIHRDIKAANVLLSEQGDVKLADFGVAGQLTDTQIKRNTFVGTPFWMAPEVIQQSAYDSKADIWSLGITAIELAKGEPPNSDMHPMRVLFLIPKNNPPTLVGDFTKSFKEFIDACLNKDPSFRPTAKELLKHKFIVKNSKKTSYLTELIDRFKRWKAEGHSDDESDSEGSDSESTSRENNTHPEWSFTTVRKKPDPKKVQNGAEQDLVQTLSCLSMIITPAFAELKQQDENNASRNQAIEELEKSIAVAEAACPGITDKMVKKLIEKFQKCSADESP
Serine/threonine-protein kinase PAK 3 (Homo sapiens), sequence (O75914 whole entry, looked up): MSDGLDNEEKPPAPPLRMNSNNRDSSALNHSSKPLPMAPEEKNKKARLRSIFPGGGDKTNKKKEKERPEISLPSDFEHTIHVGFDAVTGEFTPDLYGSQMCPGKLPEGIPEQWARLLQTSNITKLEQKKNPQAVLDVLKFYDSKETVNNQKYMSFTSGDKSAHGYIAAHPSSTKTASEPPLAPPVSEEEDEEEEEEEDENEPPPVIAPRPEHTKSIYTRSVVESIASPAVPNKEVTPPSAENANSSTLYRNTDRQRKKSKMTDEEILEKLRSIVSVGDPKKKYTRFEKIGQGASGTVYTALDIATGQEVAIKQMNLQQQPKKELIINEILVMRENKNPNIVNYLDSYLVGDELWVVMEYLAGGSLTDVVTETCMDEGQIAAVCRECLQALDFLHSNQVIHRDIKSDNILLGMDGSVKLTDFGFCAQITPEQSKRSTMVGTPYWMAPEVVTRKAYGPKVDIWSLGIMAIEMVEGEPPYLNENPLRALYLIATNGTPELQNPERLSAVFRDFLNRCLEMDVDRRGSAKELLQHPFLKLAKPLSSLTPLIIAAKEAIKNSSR
Serine/threonine-protein kinase PAK 2 (Homo sapiens), sequence (Q13177 whole entry): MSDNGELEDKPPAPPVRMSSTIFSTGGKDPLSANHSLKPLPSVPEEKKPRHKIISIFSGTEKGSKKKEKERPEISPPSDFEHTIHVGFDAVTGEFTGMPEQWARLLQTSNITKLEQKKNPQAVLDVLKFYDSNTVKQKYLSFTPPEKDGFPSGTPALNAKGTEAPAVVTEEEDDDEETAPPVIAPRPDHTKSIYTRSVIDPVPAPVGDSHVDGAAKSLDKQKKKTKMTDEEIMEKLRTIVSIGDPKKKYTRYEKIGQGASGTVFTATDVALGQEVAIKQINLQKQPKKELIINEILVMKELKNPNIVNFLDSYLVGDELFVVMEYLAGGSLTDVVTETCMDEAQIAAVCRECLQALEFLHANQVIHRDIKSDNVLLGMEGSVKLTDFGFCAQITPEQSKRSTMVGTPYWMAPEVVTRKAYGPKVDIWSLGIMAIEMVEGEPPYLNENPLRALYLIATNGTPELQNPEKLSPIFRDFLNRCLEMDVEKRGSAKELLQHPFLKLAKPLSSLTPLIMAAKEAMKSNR
Serine/threonine-protein kinase PAK 6 (Homo sapiens), sequence (Q9NQU5 whole entry, looked up): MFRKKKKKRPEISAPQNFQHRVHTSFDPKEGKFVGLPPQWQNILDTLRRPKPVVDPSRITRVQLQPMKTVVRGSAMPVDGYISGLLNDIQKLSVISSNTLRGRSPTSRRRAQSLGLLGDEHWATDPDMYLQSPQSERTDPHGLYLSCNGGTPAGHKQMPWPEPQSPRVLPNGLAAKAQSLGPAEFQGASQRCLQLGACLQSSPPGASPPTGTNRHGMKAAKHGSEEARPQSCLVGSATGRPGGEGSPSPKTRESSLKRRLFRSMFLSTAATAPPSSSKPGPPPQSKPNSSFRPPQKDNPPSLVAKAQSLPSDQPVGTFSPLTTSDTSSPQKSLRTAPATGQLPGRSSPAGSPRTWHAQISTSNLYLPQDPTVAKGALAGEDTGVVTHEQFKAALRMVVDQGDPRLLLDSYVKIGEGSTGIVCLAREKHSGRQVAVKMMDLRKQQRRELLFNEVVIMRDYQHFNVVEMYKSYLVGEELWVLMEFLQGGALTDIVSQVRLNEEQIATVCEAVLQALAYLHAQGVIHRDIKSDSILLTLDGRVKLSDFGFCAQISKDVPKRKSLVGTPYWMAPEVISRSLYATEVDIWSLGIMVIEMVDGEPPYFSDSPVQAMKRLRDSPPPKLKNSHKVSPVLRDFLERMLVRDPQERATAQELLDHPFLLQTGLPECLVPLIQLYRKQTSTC
Serine/threonine-protein kinase PAK 5 (Homo sapiens), sequence (Q9P286 whole entry, looked up): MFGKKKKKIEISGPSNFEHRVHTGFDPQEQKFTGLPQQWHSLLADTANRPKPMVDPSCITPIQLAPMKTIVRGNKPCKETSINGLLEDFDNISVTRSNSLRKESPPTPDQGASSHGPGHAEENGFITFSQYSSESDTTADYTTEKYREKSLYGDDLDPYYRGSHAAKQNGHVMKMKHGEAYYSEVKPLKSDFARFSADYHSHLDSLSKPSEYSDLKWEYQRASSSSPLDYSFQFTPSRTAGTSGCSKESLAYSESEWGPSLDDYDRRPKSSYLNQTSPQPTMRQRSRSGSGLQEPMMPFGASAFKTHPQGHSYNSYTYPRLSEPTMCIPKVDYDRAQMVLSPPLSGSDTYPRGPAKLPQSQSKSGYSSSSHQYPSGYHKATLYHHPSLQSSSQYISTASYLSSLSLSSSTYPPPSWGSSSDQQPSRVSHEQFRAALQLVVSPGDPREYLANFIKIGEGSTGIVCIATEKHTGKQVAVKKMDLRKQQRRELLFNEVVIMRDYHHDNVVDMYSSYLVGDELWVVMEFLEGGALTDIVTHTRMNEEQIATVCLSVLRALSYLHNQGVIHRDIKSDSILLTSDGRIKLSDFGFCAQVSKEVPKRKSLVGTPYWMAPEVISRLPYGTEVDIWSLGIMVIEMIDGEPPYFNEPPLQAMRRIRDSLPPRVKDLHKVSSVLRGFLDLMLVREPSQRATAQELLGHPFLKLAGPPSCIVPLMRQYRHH
Serine/threonine-protein kinase PAK 1 (Homo sapiens), sequence (Q13153 whole entry): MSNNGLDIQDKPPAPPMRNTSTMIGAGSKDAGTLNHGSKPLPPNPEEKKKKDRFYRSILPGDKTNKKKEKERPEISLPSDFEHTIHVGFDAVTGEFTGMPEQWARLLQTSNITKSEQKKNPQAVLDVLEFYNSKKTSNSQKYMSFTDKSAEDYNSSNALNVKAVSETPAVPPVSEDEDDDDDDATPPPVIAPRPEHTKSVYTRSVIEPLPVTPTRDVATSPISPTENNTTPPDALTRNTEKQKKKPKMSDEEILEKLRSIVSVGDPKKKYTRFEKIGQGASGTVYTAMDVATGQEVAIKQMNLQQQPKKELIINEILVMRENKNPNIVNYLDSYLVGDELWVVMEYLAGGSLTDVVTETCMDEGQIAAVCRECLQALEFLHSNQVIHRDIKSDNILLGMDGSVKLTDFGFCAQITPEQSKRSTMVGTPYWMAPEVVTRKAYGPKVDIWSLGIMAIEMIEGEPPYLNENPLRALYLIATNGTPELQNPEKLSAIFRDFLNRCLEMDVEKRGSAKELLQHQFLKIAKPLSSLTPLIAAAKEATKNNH

In the case of `O=C(O[C@H]1CN[C@H](C#Cc2cc3ncnc(Nc4ccc(OCc5cccc(F)c5)c(Cl)c4)c3s2)C1)N1CCOCC1`, the inhibition was -0.1% in test [1]; 8.7% in test [2]; 7.32% in test [3]; 1.91% in test [4]; 2.46% in [5]; 6.61% in test [6]. Besides, the inhibition in test [7] was 6.74%; in [8] it was 6.46%; in test [9], 0.44%; in [10] it was -7.35%; in test [11], -5.21%; in test [12], 0.66%. Also, the inhibition is 4.53% in [13]; 3.67% in test [14]; 5.92% in test [15]; 2.25% in [16]; 4.53% in test [17]; 3.47% in test [18]. The inhibition in test [19] is 2.92%; in [20], 4.04%.
`O=C(Nc1n[nH]c2nnc(-c3cccnc3)cc12)C1CC1`: the inhibition was 1.72% in test [1]; -0.56% in [2]; 2.67% in [3]; -0.8% in [4]; -0.23% in [5]; -0.23% in test [6]. The inhibition is 0.64% in [7]; -4.39% in test [8]; -1.42% in [9]; -7.92% in test [10]; -4.92% in test [11]; -1.11% in [12]. In addition, the inhibition in test [13] came out at 1.39%; in test [14] it was 0.14%; in test [15], 3.4%; in test [16] it was 2.2%; in test [17], 3.78%; in test [18], 0.59%. Also, the inhibition in [19] was 2.57%; in test [20], -0.5%.
Turning to `c1ccc(-c2n[nH]cc2-c2ccnc(-c3ccc(OCCn4ccnc4)cc3)c2)nc1`, the inhibition was 3.16% in test [1]; 1.76% in test [2]; 3.78% in test [3]; -0.68% in test [4]; 0.37% in test [5]; -0.22% in [6]. In addition, the inhibition in test [7] was -2.41%; in test [8], -0.74%; in [9] it was 4.05%; in [10], -3.76%; in test [11] it was -6.97%; in [12] it was 23.1%. In addition, the inhibition in test [13] came to 71.2%; in [14] it was 46.9%; in test [15] it was 88.1%; in test [16], 43.8%; in test [17] it was 87.2%; in [18], 25.9%. The results for the inhibition in test [19] and in test [20] were 73.4% and 3%, respectively.
For `O=C1Nc2ccccc2/C1=C1\CCc2cc(O)ccc21`, the inhibition in test [1] is -7.51%; in test [2] it was 7.55%; in [3], 7.72%; in [4], 2.86%; in test [5], 3.05%; in test [6] it was 5.7%. The inhibition was 6.44% in test [7]; 0.23% in test [8]; 1.47% in [9]; -1.41% in test [10]; -3.1% in test [11]; 1.09% in test [12]. Moreover, the inhibition stood at 9.2% in [13]; 5.59% in test [14]; 15% in test [15]; 4.89% in test [16]; 15.4% in [17]; 5.53% in test [18]. The inhibition in test [19] was 12.8%; in test [20], 4.27%.
Turning to `COc1cc2c(cc1Nc1nc(Nc3cccc(F)c3C(N)=O)c3cc[nH]c3n1)N(C(=O)CN1CCN(C(C)C)CC1)CC2`, the inhibition in [1] was determined as 2.14%; in [2], 5.25%; in test [3] it was 8.11%; in test [4] it was 1.01%; in [5], 1.35%; in test [6], 2.21%. Moreover, the inhibition in test [7] is 5.46%; in test [8], 2.45%; in test [9] it was 3.7%; in [10], -9.4%; in test [11], -0.05%; in [12], -0.8%. The inhibition in [13] was -0.74%; in test [14], -1.59%; in test [15], 0.65%; in [16] it was -1.33%; in test [17] it was 2.97%; in test [18] it was -0.13%. Moreover, the inhibition was 3.8% in [19] and -0.82% in test [20].
As to `Nc1nccc(-c2c(-c3ccc(F)cc3)ncn2C2CCNCC2)n1`, the inhibition in test [1] is 5.19% and 1.66%; in test [2], -3.53% and -3.93%; in test [3], -2.75% and -0.14%; in [4] it was -3.09% and 0.25%; in test [5] it was -2.02% and 1.56%; in test [6], -4.58% and -1.23%. The inhibition is -3.86% and -0.28% in [7]; -9.21% and 0.56% in test [8]; -3.77% and 2.85% in test [9]; -8.03% and 2.08% in test [10]; -8.13% and -0.6% in test [11]; -2.24% and 1.83% in test [12]. Also, the inhibition in test [13] was -1.66% and 0.75%; in [14], -1.77% and 0.86%; in [15], 3.78% and 0.72%; in test [16], -2.76% and 1.38%; in test [17] it was 4.44% and 1.12%; in [18] it was -0.74% and -0.69%. The inhibition was 4.57% and 2.57% in [19]; -3.43% and 2.15% in test [20].
Take `CN(c1ccc(NC(=O)NCCN2CCOCC2)cc1)c1ccnc(Nc2ccc(CS(C)(=O)=O)cc2)n1`: the inhibition in test [1] was 0.96%; in test [2], 4.31%; in test [3], 4.43%; in [4] it was 2.52%; in test [5], 1.58%; in [6] it was 4.14%. Besides, the inhibition in test [7] stood at 3.94%; in [8], 12.2%; in test [9], 13.5%; in test [10], 3.99%; in [11], 9.1%; in test [12], 2.54%. For the same molecule, the inhibition in [13] is 14.2%; in [14] it was 4.8%; in [15] it was 26.3%; in [16], 3.59%; in [17], 36.8%; in test [18], 8.57%. Further, the values for the inhibition in [19] and in [20] were 39.3% and 6.6%, respectively.
With `CN1CCC(C(=O)Nc2n[nH]c3nc(-c4ccc(O)cc4)c(Br)cc23)CC1`, the inhibition in [1] is 21.2% and 19.8%; in test [2], 7.92% and -0.37%; in [3], 5.42% and 3.31%; in test [4], 0.62% and -0.51%; in test [5], 1.42% and -0.53%; in test [6], 4.2% and 1.97%. The inhibition was 5.02% and 1.71% in test [7]; -5.26% in test [8]; -8.73% and 0.52% in test [9]; -2.46% and -9.85% in test [10]; -4.52% in test [11]; 2.77% and -0.12% in test [12]. The inhibition in test [13] was 13.4% and 6.5%; in [14], 4.9% and 3.81%; in [15], 15.7% and 13.9%; in test [16], 1.55% and 2.92%; in test [17], 13.9% and 9.89%; in test [18], 3.16% and 3.78%. The inhibition in test [19] was 17.1% and 15.7%; in test [20] it was 2.49% and 2.76%.
On to `FC(F)(F)CNc1nccc(-c2cnn3ncccc23)n1`, for which the inhibition was -0.52% in test [1]; 0.97% in test [2]; 6.19% in test [3]; 0.24% in test [4]; -0.87% in test [5]; 4.27% in test [6]. Moreover, the inhibition in test [7] is 3.14%; in [8] it was 1.55%; in test [9], 1.35%; in test [10], -2.63%; in [11], -2.36%; in [12], 6.33%. The inhibition in test [13] was 1.46%; in test [14], 2.61%; in test [15], 2.38%; in [16], 0.25%; in test [17] it was 0.76%; in [18] it was 1.08%. In addition, the results for the inhibition in test [19] and in test [20] were 1.59% and 0.06%, respectively.
Consider `CCOc1ccc2c(-c3ccnc(Nc4cc(OC)cc(C(F)(F)F)c4)n3)cnn2n1`, for which the inhibition is 1.8% in test [1]; 2.05% in test [2]; 0.59% in test [3]; -0.62% in test [4]; 0.03% in test [5]; -0.15% in test [6]. Besides, the inhibition in test [7] was -0.09%; in [8], 0.09%; in test [9], 8.65%; in test [10], -8.96%; in test [11], 3.48%; in test [12], 0.14%. Also, the inhibition in test [13] is 4.02%; in test [14], 0.25%; in test [15] it was 6.23%; in test [16] it was 2.11%; in [17] it was 7.2%; in test [18] it was 1.15%. The inhibition in test [19] stood at 6.33%; in [20], 0.17%.
For `CS(=O)(=O)CCNCc1ccc(-c2ccc3ncnc(Nc4ccc(OCc5ccccc5)cc4)c3c2)o1`, the inhibition in [1] was 1.34%; in test [2], 6.85%; in test [3], 5.65%; in [4] it was 0.34%; in [5], -0.94%; in test [6], 3.86%. Moreover, the inhibition in test [7] was 3.33%; in test [8], 3.91%; in [9], 2.57%; in test [10] it was -3.53%; in test [11], -0.08%; in test [12], 2.13%. Besides, the inhibition in test [13] came to 3.38%; in test [14] it was 4.24%; in test [15], 5.36%; in [16] it was 2.42%; in test [17] it was 4.54%; in test [18] it was 3.95%. For the same molecule, the inhibition was found to be 5.12% in test [19] and 1.78% in test [20].
Regarding `NS(=O)(=O)c1ccc(N/N=C2\C(=O)Nc3ccc(C(=O)NCc4ccncc4)cc32)cc1`, the inhibition came to 6.51% in [1]; 4.25% in [2]; 4.68% in test [3]; 2.01% in [4]; 2.49% in test [5]; 4.5% in test [6]. Further, the inhibition was 4.65% in test [7]; 9.16% in test [8]; 11.3% in test [9]; -4.52% in test [10]; 12.5% in test [11]; 0.9% in test [12]. Also, the inhibition is 10% in test [13]; 2.55% in test [14]; 15% in [15]; 1.51% in test [16]; 13.2% in test [17]; 1.73% in test [18]. Also, the inhibition is 11.6% in test [19] and 2.6% in [20].
As to `CCS(=O)(=O)c1ccc(OC)c(Nc2ncc(-c3cccc(F)c3)o2)c1`, the inhibition in test [1] was -0.44%; in test [2], 9.43%; in test [3] it was 11.2%; in test [4] it was 1.97%; in test [5], 2.27%; in test [6], 6%. Also, the inhibition in test [7] is 9.2%; in [8] it was 7.29%; in test [9], 9.85%; in test [10], -7.56%; in [11], -6.17%; in test [12], 30.8%. The inhibition in test [13] came to 80.4%; in test [14] it was 40.8%; in [15], 85.8%; in test [16] it was 38.6%; in [17], 85%; in [18], 41.9%. The figures for the inhibition in [19] and in test [20] were 86.4% and 4.78%, respectively.

For orientation: inhibition means the drop in the measured response relative to a control, in per cent.
